Measurements: PubChem BioAssay (NCI)
This is part of a sample that, as a whole, favours compounds with a hit. Of some 83,000 tested, about 20% had one in any assay.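 Cell lines were cultured in 96-well plates, exposed to a single compound concentration, and assessed for percent growth 48 hours later.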 Values without a mark were called inactive. Active and inactive are the calls of the source. How the source made its calls: active means growth percent below 10; inactive means the rest.

How the values were obtained:
Assay in all cases: NCI-60 one-dose screen, 48 h (100 = growth as untreated, 0 = no growth, -100 = all killed)
Details in all cases: 10 µM unless noted
T-47D breast = test system: T-47D breast
BT-549 breast = test system: BT-549 breast
SW-620 colon = test system: SW-620 colon
MCF7 breast = test system: MCF7 breast
HCT-116 colon = test system: HCT-116 colon
HCC-2998 colon = test system: HCC-2998 colon
KM12 colon = test system: KM12 colon
MDA-MB-435 melanoma = test system: MDA-MB-435 melanoma

Compound | growth (T-47D breast) | growth (BT-549 breast) [%] | growth (SW-620 colon) | growth (MCF7 breast) | growth (HCT-116 colon) | growth (HCC-2998 colon) | growth (KM12 colon) | growth (MDA-MB-435 melanoma)
O=[N+]([O-])c1c(Cl)ncnc1Cl | 117% | 106 | 95.3% | 95.2% | 115% | 121% | 102% | 
CCCCCCCCCCCCCCCCCCSC(=N)N | 90% | 104 |  | 51.7% | 66.6% | 45.2% | 64.5% | 84.7%
Oc1ccc(CCC2CCNc3ccccc32)cc1 (stereo unspecified) | 63.9% | 47.2 | 97.2% | 98.6% | 89.3% | 102% | 88.4% | 
NC(=O)N1CCOCC1 | 97.4% |  | 112% | 93% | 106% | 112% | 108% | 116%
CCOC(=O)CNC(=O)Sc1ccc(C(C)(C)C)cc1 | 88.4% |  | 108% | 99.3% | 98.6% | 110% |  | 88.3%
Cc1ccc(C(C)C)c(OCC(=O)O)c1 | 117% | 112 |  | 100% | 105% | 106% | 108% | 108%
Nc1c(Br)cc(O)c2c1C(=O)c1ccccc1C2=O | 93.7% | 94.5 |  | 83.8% | 69.8% |  | 24.7% | 98%
O=c1cc(C(F)(F)F)[nH]c(=S)[nH]1 | 97.7% | 122 |  | 94.9% | 112% | 117% | 103% | 106%
CC(=O)NNC(=S)N/C=C/c1c(C)ccc([N+](=O)[O-])c1[N+](=O)[O-] | 110% | 99.9 |  |  | 89.9% | 107% | 97.2% | 100%
S=C(Sc1ccc(Cl)cc1)Sc1ccc(Cl)cc1 | -1.08% (active) |  | -68% (active) | 24% | -68.4% (active) | 24.1% | 41% | 19.6%
CCOC(=O)c1ccc(NC(=O)Nc2nccs2)cc1 | 57.3% |  | 16.5% | 0.495% (active) | 1.86% (active) | -27.7% (active) | -33.3% (active) | 5.34% (active)
Cc1ccc2nc(N)nnc2c1 | 108% |  | 95.1% | 104% | 108% | 103% | 103% | 106%
O=C(OC1CCCC1)c1ccccc1Cl | 96% | 104 |  | 96.2% | 98.7% | 103% | 105% | 105%
CCOC(=O)c1c(C)[nH]c(C)c1C=O | 82% |  | 97.9% | 89.1% | 101% | 92.9% |  | 105%
CC(=O)c1cccc(N(C)S(=O)(=O)c2ccc(C)cc2)c1 | 87.8% | 82.8 |  | 60.5% | 94% | 82.6% | 49.8% | 8.55% (active)
C=CC(C)C(C)(C)O (stereo unspecified) | 89.2% |  | 101% | 101% | 93.9% | 106% | 101% | 102%
Nc1ncnc2c1ncn2C1OC(CO)C2OC21 (stereo unspecified) | 84.7% |  | 99.5% | 93.6% | 108% | 105% | 109% | 111%
CC1(C)CC(=O)C=C(N)C1 | 141% |  | 96% | 160% | 102% | 45.4% | 124% | 99.2%
COc1ccc(Br)c2c1C(=O)CC2 | 133% |  | 123% | 107% | 108% | 113% | 117% | 116%
CN1C(=O)NC(c2ccc(Cl)cc2)(c2ccc(Cl)cc2)C1=O | 94.2% |  | 103% | 102% | 88.2% | 101% | 87.9% | 97.3%

Compound | growth (T-47D breast) | growth (BT-549 breast) [%] | growth (SW-620 colon) | growth (MCF7 breast) | growth (HCT-116 colon) | growth (HCC-2998 colon) | growth (KM12 colon) | growth (MDA-MB-435 melanoma)
CC(CCC#N)(CCC#N)C(=O)c1ccccc1 | 93.8% |  | 103% | 95.9% | 112% | 101% | 108% | 107%
N#Cc1ccc2nc[nH]c2c1 | 107% |  | 104% | 96.8% | 105% | 110% | 98.5% | 109%
COC(=O)c1ccc([N+](=O)[O-])c(C)c1 | 102% |  | 103% | 91% | 95.6% | 106% | 99.8% | 101%
Cc1ccc(S(=O)(=O)CCCl)cc1 | 106% |  | 110% | 100% | 118% | 104% | 111% | 117%
O=C(NC1CCCCC1)c1ccc(Cl)cc1 | 85.1% |  | 103% | 104% | 106% | 106% | 102% | 105%
O=C1C=C[C@H](O)[C@@]2(CO)O[C@@H]12 | 94.2% |  | 13.9% | 42.9% | 19.9% | 104% | 98.4% | 77%
Cc1ccc(S(N)(=O)=O)cc1Cl | 102% |  | 114% | 96.3% | 104% | 116% | 112% | 114%
NC(CO)(CO)c1ccccc1 | 99.7% |  | 96.9% | 95.9% | 101% | 110% | 94.5% | 98.4%
Nc1ccc(F)cc1F | 101% |  | 106% | 96% | 88.5% | 113% | 108% | 107%
Cc1ccc2nc(-c3ccc(N=Cc4ccccc4O)cc3)sc2c1 | 69% |  | 97.8% | 77.1% | 79.2% | -12.3% (active) | 99.2% | 105%
NC(=S)N/N=C/c1ccc(Cl)cc1 | 86.8% |  | 113% | 93.4% | 100% | 96.2% | 113% | 110%
Cc1cc2nc(C)c(C)nc2cc1C | 99.5% |  | 111% | 90.7% | 112% | 110% | 108% | 105%
Cc1cc(C(=O)c2ccccc2)cc(C)c1O | 95.6% |  | 97.4% | 93.8% | 84.5% | 102% | 99.6% | 101%
CN=S(=O)(OCCCCCOS(=O)(=NC)c1ccc(C)cc1)c1ccc(C)cc1 (stereo unspecified) | 88.5% |  | 84.9% | 87.6% | 75.2% | 91.5% | 98.2% | 91.9%
NC(CSSCC(N)C(=O)O)C(=O)O (stereo unspecified) | 54.7% |  | 21.7% | 20.4% | 18.6% | 9.17% (active) | 8.65% (active) | -15.1% (active)
CC(O)C(F)(F)C(F)(F)C(F)(F)F (stereo unspecified) | 110% |  | 101% | 101% | 100% | 111% | 114% | 110%
Nc1cccc2cccc(O)c12 | 102% |  | 67.4% | 79.9% | 78.8% | 95.8% | 128% | 108%
CCCCCC#CC(=O)O | 85.2% |  | 104% | 95.4% | 112% | 113% | 121% | 107%
Cc1ccc([N+](=O)[O-])c(C)n1 | 102% |  | 99.5% | 96.2% | 104% | 103% | 107% | 99.8%
Cc1cc(Cc2ccccc2)c(O)c(Cc2ccccc2)c1 | 85.3% |  | 102% | 105% | 73.5% | 101% | 90.5% | 98.1%
